Only some compounds are listed: those with a hit (about 1.2% of all), similar ones and a draw of the others.
GASC-1 inh – inhibitors of human GASC-1 (JMJD2C) demethylase. Q9H3R0. GST-JMJD2C(1-420) H3K9me3 demethylation, DELFIA europium. inhibition, % at 2.35 µM. actives 0.069% (n = 330,000). AID 2099;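 active = more than half of a compound's replicate wells show inhibition beyond 50%, single wells judged on their own value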;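 note: signal counts dimethyl H3K9 product captured on neutravidin plate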
pCIP destab – compounds decreasing mouse p/CIP protein stability; Q05BA5; F442A p/CIP-EGFP cells, EGFP fluorescence, 16 h; decrease of EGFP signal, % at 10 µM; actives 0.01% (n = 290,000);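 active = EGFP signal decrease of at least 30% at 10 µM or well 3 SD below plate mean, unless failing retest; inactive = the rest, including hits failing retest or dose response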
VLA-4 inh – inhibition in a human VLA-4 binding assay. AID 2557. inhibition, % (about 7 µM as worked out from the volumes in the protocol). VLA-4 expressing cells, ligand binding flow cytometry. P13612. actives 0.2% (n = 330,000); in the data active = inhibition above about 50%
GPR7 antag – blocks human GPR7 receptor signaling; P48145; GPR7-expressing cells, fluorescence antagonist assay; inhibition, % at 4.4 µM; actives 1.1% (n = 290,000); AID 1861; in the data active = inhibition above about 16%, passing the limit was not always enough;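 note: cells stimulated with the agonist NPW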
GPR7 antag cf – confirmation of human GPR7 antagonists; shares compounds with GPR7 antag; GPR7-expressing cells, calcium fluorescence antagonist mode; inhibition, % at 4.4 µM; actives 52% (n = 2,400); AID 1952; in the data active = inhibition above about 24%;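 note: stimulated with the GPR7 agonist NPW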
MCHR1 antagonist – counter-screen for GPR7 antagonists: antagonists of human MCHR1; shares compounds with GPR7 antag; inhibition, % at 4.4 µM; AID 2148; actives 62% (n = 2,400); MCHR1-expressing cells, fluorescence antagonist assay; in the data active = inhibition above about 22%
Large screens that a line does not name were inactive (follow-up assays come after a bar, where shown).

CCC(C)c1ccc(NC(=O)NCCN2CCCCC2)cc1 (stereo not drawn)	GPR7 antag 31.9 | GPR7 antag cf inactive | MCHR1 antagonist inactive
O=C(NC1CCCCC1)C(c1ccncc1)N(Cc1ccc2c(c1)OCO2)C(=O)c1cnsn1 (stereo not drawn)	GPR7 antag 26 | GPR7 antag cf 30 | MCHR1 antagonist inactive
O=C(Cc1ccc(Cl)cc1)NC1CCCCCC1	none
O=C(CCCn1c(=O)oc2ccccc21)NC1CCCCCC1	GPR7 antag 21.0 | GPR7 antag cf inactive | MCHR1 antagonist inactive
CN1CCCN(c2ccc([N+](=O)[O-])cc2)CC1	none (no result: GASC-1 inh)
Fc1ccc(NC(=S)Nc2cccnc2)cc1	none
CCOc1cc(CNCCO)cc(Br)c1OCc1ccccc1Cl	none
COc1ccccc1N(CC(O)Cn1c(C)nc2ccccc21)S(=O)(=O)c1ccccc1 (stereo not drawn)	none
c1ccc(-c2csc3ncnc(NCC4COc5ccccc5O4)c23)cc1 (stereo not drawn)	GPR7 antag 50 | GPR7 antag cf 54 | MCHR1 antagonist 63
CN(c1ccccc1)S(=O)(=O)c1ccc(C(=O)NNC(=O)c2ccccc2)cc1	none (no result: GASC-1 inh, pCIP destab, GPR7 antag)
CCOC(=O)CNC(c1ccccc1)c1cc(Br)ccc1NC(C)=O (stereo not drawn)	GPR7 antag 36 | GPR7 antag cf 30 | MCHR1 antagonist inactive
O=C(NCCCC1CCCC1)C1CCC(=O)N(Cc2ccc(Cl)cc2)C1 (stereo not drawn)	GPR7 antag 28 | GPR7 antag cf inactive | MCHR1 antagonist inactive
Cc1nnc(NCc2n[nH]c(=O)c3ccccc23)c2ccccc12	GPR7 antag 22 | GPR7 antag cf inactive | MCHR1 antagonist inactive
COc1ccccc1Cn1c(=S)[nH]c2cc(C(=O)N3CCC(C(N)=O)CC3)ccc2c1=O	GPR7 antag 25 | GPR7 antag cf inactive | MCHR1 antagonist inactive
Cc1nc2ccc([N+](=O)[O-])cc2c(=O)n1Cc1ccc(Br)cc1	none
Cc1ccc(C(=O)N/N=C\c2ccc([N+](=O)[O-])o2)cn1	GPR7 antag 26 | GPR7 antag cf inactive | MCHR1 antagonist inactive
O=c1cc(N2CCOCC2)[nH]c(=O)n1-c1ccc(Br)cc1	GPR7 antag 25 | GPR7 antag cf inactive | MCHR1 antagonist inactive
O=C1c2cccc3c(N4CCCCC4)ccc(c23)C(=O)N1c1cccc(O)c1	none
O=c1ccc2ccc(OCc3nnc(-c4ccccc4Br)o3)cc2o1	none
CCOC(=O)c1cc(-c2cccnc2)nn1-c1ccccc1C	none
COc1cc(N)c(Cl)cc1C(=O)OCC(=O)NCC1CCCO1 (stereo not drawn)	none (no result: pCIP destab, GPR7 antag)
COc1ccc(-c2noc(Cc3ccc(Cl)cc3)n2)cc1OC	GPR7 antag 24.9 | GPR7 antag cf inactive | MCHR1 antagonist inactive
NC(=O)C1CCN(c2cc(Cl)ccc2[N+](=O)[O-])CC1	GPR7 antag 26 | GPR7 antag cf inactive | MCHR1 antagonist inactive
Cn1ncc(Cl)c1C(=O)N1CCN(S(=O)(=O)c2ccc(Cl)s2)CC1	none
CCOc1ccccc1CNC(=O)c1cc2occc2n1C	GPR7 antag 24 | GPR7 antag cf inactive | MCHR1 antagonist inactive
CCc1noc2c1/C(=N\O)CC(c1ccccc1)C2 (stereo not drawn)	none
COc1ccc(CCNC(=O)C2CCN(S(=O)(=O)c3c(C)noc3C)CC2)cc1OC	GPR7 antag 29 | GPR7 antag cf inactive | MCHR1 antagonist inactive
C=CCc1cccc(Cl)c1OCCCNC1CCCC1	GPR7 antag 30 | GPR7 antag cf 31 | MCHR1 antagonist 21
COC(=O)c1cc(NC(=O)Nc2cccc(Cl)c2)ccc1Cl	GPR7 antag 33 | GPR7 antag cf 52 | MCHR1 antagonist 77
CCC(C)(C(=O)NC1CCCC1)N(Cc1ccco1)C(=O)Cc1cccs1 (stereo not drawn)	GPR7 antag 38 | GPR7 antag cf 33 | MCHR1 antagonist 23
Cc1ccc(OCc2cnc(Cl)s2)c(C)c1	none
COc1ccc(-c2noc(COc3ccc(C)c(C)c3)n2)cc1OC	none
COc1ccccc1C1=NOC(COc2ccc3c(C)cc(=O)oc3c2)C1 (stereo not drawn)	none
N#CCCN1CCN(Cc2cc(-c3ccccc3)ccc2O)CC1	GPR7 antag 30.7 | GPR7 antag cf inactive | MCHR1 antagonist inactive
CCOCc1c(C(=O)NCC(c2ccco2)N2CCCC2)oc2ccccc12 (stereo not drawn)	none (no result: pCIP destab, GPR7 antag)
CSc1ccccc1C(=O)N(C)C(c1ccccc1)c1ccccc1	GPR7 antag 22 | GPR7 antag cf inactive | MCHR1 antagonist 61
Cc1cc(C)c(S(=O)(=O)c2ccccc2Cl)c(Cl)n1	none
CNC[C@H]1Oc2ccc(NC(=O)Nc3ccccc3)cc2CC(=O)N([C@H](C)CO)C[C@H]1C	none (no result: pCIP destab, GPR7 antag)
O=C(NCCc1ccccc1F)C1CCCN1S(=O)(=O)c1ccc2ccccc2c1 (stereo not drawn)	GPR7 antag 23 | GPR7 antag cf inactive | MCHR1 antagonist 22
O=[N+]([O-])c1ccc(O)c(-c2cc(C(F)(F)F)nc(-c3ccccc3)n2)c1	GPR7 antag 43.6 | GPR7 antag cf 72.2 | MCHR1 antagonist 59.6
C#Cc1ccc(C(=O)Nc2ccc(N3CCC(C)CC3)c(C(N)=O)c2)cc1	none
CCN(CC)CCNC(=O)c1ccc(NC(=O)c2cn(-c3ccc(F)cc3)nc2-c2cccc(OC)c2)cc1	none
CC1C(c2ccccc2)N(C)C(c2ccccc2)C(C)C1(O)C#Cc1ccccc1 (stereo not drawn)	none (no result: GASC-1 inh)
CCc1ccc2[nH]c(=O)c(CN(Cc3ccccc3)Cc3nnnn3Cc3ccco3)cc2c1	none
CCn1nc(C)c(CN2CCC(C(=O)Nc3cccc(-c4cccc(Cl)c4)c3)CC2)c1C	GPR7 antag 25.5 | GPR7 antag cf inactive | MCHR1 antagonist 50.5
Cc1cc2c(Nc3cccc(O)c3)ncnc2s1	none
CN1C(=O)C(Cc2cnc[nH]2)NC1=S (stereo not drawn)	none
O=C(O)CCn1c2ccccc2c2nc3ccccc3nc21	GPR7 antag 27.7 | GPR7 antag cf inactive | MCHR1 antagonist inactive
c1ccc(C(Cc2nc(-c3ccncc3)no2)c2ccccc2)cc1	GPR7 antag 50.5 | GPR7 antag cf 53.6 | MCHR1 antagonist 44.7
NNC(=O)c1ccc(NS(=O)(=O)c2ccc(Br)cc2)cc1	none
Cc1cc(NC(=O)CCc2ccc(S(=O)(=O)N3CCOCC3)cc2)n(-c2ccccc2)n1	GPR7 antag 30 | GPR7 antag cf inactive | MCHR1 antagonist inactive
CN(CC(=O)Nc1ccccc1Br)C(=O)CCc1ccccc1	GPR7 antag 23 | GPR7 antag cf inactive | MCHR1 antagonist inactive
Cc1cc(C)cc(NC(=O)C2C3C=CC4(O3)C2C(=O)N(CCCN2CCCC2)C4C(=O)NC2CCCC(C)C2C)c1 (stereo not drawn)	GPR7 antag 27 | GPR7 antag cf inactive | MCHR1 antagonist inactive
CN1CCN(CC(O)Cn2c3ccccc3c3ccccc32)CC1 (stereo not drawn)	none
CCCCC(Nc1ncnc2ccccc12)C(=O)O (stereo not drawn)	GPR7 antag 23 | GPR7 antag cf inactive | MCHR1 antagonist inactive
